Screening data: PubChem BioAssay, Broad Institute
Tg IFNy HTS: inhibitors of Toxoplasma gondii growth with IFN-gamma. Toxoplasma gondii growth in IFN-gamma-treated host cells; hits give low values. activity change, negative = inhibition, % (no concentration beside the values). 69,000 compounds, 3.8% hits. AID 1259416; in the data active = activity change below about -70%, passing the limit was not always enough;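 also: host cells are HeLa cells infected with Toxoplasma gondii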
Numbers without * were called inactive; ! = not confirmed by another sample. The sample as a whole holds a higher share of hits than the screen did.

SMILES	Tg IFNy HTS
O=c1c2ccccc2oc2ccc(Cl)cc12	150
COCCN1CCC2(CC1)CC1(CCN(C(=O)Nc3ccccc3)CC1)N(C)C2=O	-4
O=C(Cn1ncc2c(N3CCCCCC3)ncnc21)Nc1ccc(OC(F)(F)F)cc1	-98*
Cc1cccc(-c2ccc([C@@H]3[C@@H](CO)N4C(=O)CN(C(=O)c5ccc6c(c5)OCO6)C[C@H]34)cc2)c1	-43
Cc1nc(NC(=O)c2cnccn2)ccc1Br	455
Cc1cccc(C)c1NC(=O)C(=O)NCCc1sc(-c2ccccc2)nc1C	-30
CC1CCCN(CC(C)(C)NC(=O)COc2ncnc3ccccc23)C1 (centres undefined)	8
OCc1cc(-c2cnc3ccccc3c2)ccc1F	107
O=C(c1ccccc1)c1ccccc1C(=O)c1ccccc1	-10
COc1ccc(Cc2n[nH]c(=O)n2-c2ccc(C(=O)O)cc2)cc1	-40
COc1cccc(NC(=O)Cn2c(=O)ccc3cc(S(=O)(=O)N4CCCC4)ccc32)c1	-46
Cc1noc(C)c1C(=O)NCc1ccc2c(c1)OCO2	-40
C[C@H](CO)N1C[C@H](C)[C@H](CN(C)C(=O)c2ccccc2)Oc2cc(-c3cccc(C#N)c3)ccc2S1(=O)=O	-69
COC1C2CCC1N(S(=O)(=O)c1cccs1)C2 (centres undefined)	-77*
CC(C)(C)NC1COC2(CCN(c3ccc(C#N)cc3)CC2)C1 (centres undefined)	-27
CN(CC(O)CO)C(=O)CC12CC3CC(CC(C3)C1)C2 (centres undefined)	1
Cc1nc(-c2ccc(Cl)cc2)cs1	-1
CC(C)(C)c1cc(-c2csc(-c3ccc(Cl)cc3)n2)cc(C(C)(C)C)c1O	58
Nc1ccccc1SCC(O)Cn1ccc2ccccc21 (centres undefined)	-45
CC(C)[C@H]1c2ccc(F)cc2CC[C@@]1(CCN(C)CCCc1nc2ccccc2[nH]1)OC(=O)C1CC1	-86*
c1ccc2sc(CCc3nc4ccccc4s3)nc2c1	324
N/C(Cc1ccc(Cl)cc1Cl)=N\OC(=O)c1ccc(Br)o1	-86*
O=C1CCCC/C1=N\Nc1ccc(N2CCCCC2)cc1	57
CC(=O)c1cc([N+](=O)[O-])c(Sc2ccc(F)cc2F)s1	-72*
CSc1ccc(C2c3[nH]c4ccccc4c3CCN2C(=O)c2ccc(N(C)C)cc2)cc1 (centres undefined)	-53
SMILES	Tg IFNy HTS
COc1ccc2c(c1)NC1(CCN(S(=O)(=O)c3cc(C)ccc3C)CC1)c1cccn1-2	-6
O=S(=O)(c1cccc(Cl)c1)N1CCC2(CC1)Nc1cc(F)ccc1-n1cccc12	5
Cc1cccc(Nc2nc(-c3nnc(-c4cccc(C)c4)o3)nc3ccccc23)c1	-24
CCN(CC)c1nc2nonc2nc1Nc1cccc(Br)c1	-112*
O=C(C(=O)N1CCN(c2ncnc3c2nnn3Cc2ccccc2)CC1)c1c[nH]c2ccccc12	-32
CCCc1ccc(S(=O)(=O)N2CCC3(CC2)Nc2cc(C)ccc2-n2cccc23)cc1	20
Cc1ncsc1C(=O)N1CCC2(CC1)CC(CC(=O)O)c1ccccc1O2 (centres undefined)	-6
OC1(c2ccc(Cl)c(C(F)(F)F)c2)CCN(CCCC(c2ccc(F)cc2)c2ccc(F)cc2)CC1	-85*!
Cc1cc(C)cc(S(=O)(=O)Nc2ccc3c(c2)CCC(=O)N3CC(C)C)c1	-40
COc1ccc(NC(=O)c2cncc(NS(=O)(=O)c3ccc(Br)cc3)c2)cc1	24
CC(NC(=O)C1CCN(Cc2ccco2)CC1)c1cn2ncsc2n1 (centres undefined)	2
Cc1cc(C)c2c(c1)[C@@H](N(Cc1cc(C(F)(F)F)cc(C(F)(F)F)c1)c1nnn(C)n1)CCCN2CC1CCC(C(=O)O)CC1 (some centres undefined)	-81*
Cc1noc(-c2ccnc(N3CCC4(CCNCC4)C3)c2)n1	24
Cc1cnc(-c2nnc(NCC3CCCO3)s2)cn1 (centres undefined)	31
CN1Cc2c(C(=O)Nc3cccc(Cl)c3)ncn2-c2ccccc2S1(=O)=O	-7
COc1ccc(-c2nc(Cn3nnc(C(=O)Nc4cccc(C)c4C)c3C)c(C)o2)c(OC)c1	48
Brc1ccc2[nH]c3c(c2c1)CCCC3NCc1ccccc1 (centres undefined)	-98*
CCCN(CCC)S(=O)(=O)c1ccc(C(=O)NCCc2ccc(OC)c(OC)c2)cc1	-47
O=C(NCC1(Cn2ccnc2)CC1)C1CCOC1 (centres undefined)	17
CC(C)c1nccc(C(=O)NCc2nncn2C2CCCCC2)n1	-1
Cn1nc(C(C)(C)C)cc1C(=O)Nc1c(-c2ccccc2)c(C(F)(F)F)nn1C	-95*
COc1cccc(C(=O)Nc2ccc(-c3nc(Cn4nc(C)cc4C)c(C)o3)cc2)c1	-62
COc1ccccc1C(=O)NCCc1sc(-c2ccc(F)cc2)nc1C	-107*
COc1cccc(Cn2c(CCn3cccn3)n[nH]c2=O)c1	-2
CCOc1ccc2[nH]c(=O)c(CN(C)Cc3cc(C)on3)cc2c1	-18
SMILES	Tg IFNy HTS
CC(C)n1c(C(=O)Nc2cccc(F)c2)nc2c1CCN(Cc1ccccc1)C2	-30
Cc1nc(C(C)C)sc1C(=O)N1CC[C@@H](c2ccc3c(c2)OCO3)[C@H](O)C1	-4
c1ccc(Cc2nc3ccccc3[nH]2)cc1	-16
C1CCC(C(CC2CCCCN2)C2CCCCC2)CC1 (centres undefined)	-96*!
CC(C)CN1C(=O)CCc2cc(NS(=O)(=O)c3ccc(Cl)cc3)ccc21	-80*
Cc1cc(C)n(CC2(CNC(=O)CN3CCCN(C)CC3)CC2)n1	-19
O=c1[nH]c(O)c(N=Nc2ccc(S(=O)(=O)N3CCCC3)cc2)c(=O)[nH]1	-74*
COc1ccc(-c2nc3c(s2)CN(S(=O)(=O)c2cccc(F)c2)CC3)cc1	-4
CCOc1ccc(CNc2nc(-c3nnc(-c4cccc(C)c4)o3)nc3ccccc23)cc1	-16
Cc1ccccc1OC1CN(C(=O)CC2C(=O)NCCN2C(C)C)C1 (centres undefined)	15
CC1CCN(S(=O)(=O)c2ccc3c(c2)CCC(=O)N3CC(=O)NC(C)C)CC1	33
Cc1nc(-c2ccc(F)cc2)sc1CCNS(=O)(=O)c1ccccc1Cl	48
COc1cc2c(cc1OC)CN(CC(=O)NC(C)c1cn(C)nc1C)CC2 (centres undefined)	2
O=C(CN1C(=O)CCc2cc(S(=O)(=O)N3CCCCC3)ccc21)NC1CCCCCCC1	-10
CCOC(=O)c1nc(N(CC)c2ccccc2)c2ccccc2n1	14
CN(C)c1nc2c(cc1C(=O)N1CCCC1)CCN(Cc1ccc(F)cc1)CC2	-5
CC(=O)NC1=NN(C(C)=O)C(C)(c2ccccc2)S1 (centres undefined)	-77*!
CN(C)S(=O)(=O)N1CCO[C@H]2[C@@H](OCc3cccnc3)CC[C@H]21	2
O=C(c1cnc(CN2CCCC2)s1)N1CC[C@@H](c2ccc(F)cc2)[C@H](O)C1	2
CC(c1ccc(-c2ccc3c(c2)OCO3)cc1)N1CCOCC1 (centres undefined)	90
O=C(c1ccc(Br)o1)N1CCC2(CC1)Nc1cc(F)ccc1-n1cccc12	-27
CCOC(=O)c1nc(Nc2cc(F)ccc2F)c2ccccc2n1	15
COc1ccc(-c2nc(CN3C(=O)C(O)(c4ccc(C)cc4)c4ccccc43)c(C)o2)cc1 (centres undefined)	-124*
O=C(c1cc2cccnc2n(Cc2ccccc2)c1=O)N1CCCCCC1	10
C(=C\c1ccccc1)/CN1CCN(C(c2ccccc2)c2ccccc2)CC1	14
CC(=O)Nc1nonc1-c1ccccc1	0
